In the supplement of paper PMC4466140:

Legend:
Test in all cases: SPOT peptide array binding signal intensity (averaged, normalized) (arbitrary units (background-subtracted, floor 0; scale differs between SH3 domains)); higher = stronger binding of the SH3 domain to the peptide
SpBzz1-D2 = target: SpBzz1-D2
Procedure, shortened: (§1)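 The binding signal is the normalized, background-subtracted spot intensity averaged over replicates; its arbitrary units differ between domains. It was obtained by incubating 10 μg/ml GST-fused SH3 domains from four yeast species overnight at 4°C in TBS-based blocking buffer on cellulose membranes with synthetic 15-mer peptides, cysteines replaced by serines, then detecting with anti-GST antibody, HRP anti-mouse secondary and luminol.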

SpCyk3 = target: SpCyk3
Procedure, shortened: as §1

SpHof1 = target: SpHof1
Procedure, shortened: as §1

SpHof1-2 = target: SpHof1-2
Procedure, shortened: as §1

SpHof1-3 = target: SpHof1-3
Procedure, shortened: as §1

SpHse1 = target: SpHse1
Procedure, shortened: as §1

SpLsb1 = target: SpLsb1
Procedure, shortened: as §1

SpLsb4 = target: SpLsb4
Procedure, shortened: as §1

SpMyo1 = target: SpMyo1
Procedure, shortened: as §1

SpNbp2 = target: SpNbp2
Procedure, shortened: as §1

SpPex13 = target: SpPex13
Procedure, shortened: as §1

SpRvs167 = target: SpRvs167
Procedure, shortened: as §1

SpSla1-D1-D2 = target: SpSla1-D1-D2
Procedure, shortened: as §1

SpSla1-D3 = target: SpSla1-D3
Procedure, shortened: as §1

AgAbp1 = target: AgAbp1
Procedure, shortened: as §1

AgBbc1 = target: AgBbc1
Procedure, shortened: as §1

AgBem1-D1 = target: AgBem1-D1
Procedure, shortened: as §1

AgBzz1-D1 = target: AgBzz1-D1
Procedure, shortened: as §1

AgBzz1-D2 = target: AgBzz1-D2
Procedure, shortened: as §1

AgCyk3 = target: AgCyk3
Procedure, shortened: as §1

AgFus1 = target: AgFus1
Procedure, shortened: as §1

AgHof1 = target: AgHof1
Procedure, shortened: as §1

AgHse1 = target: AgHse1
Procedure, shortened: as §1

AgLsb1 = target: AgLsb1
Procedure, shortened: as §1

AgLsb4 = target: AgLsb4
Procedure, shortened: as §1

AgMyo5 = target: AgMyo5
Procedure, shortened: as §1

AgNbp2 = target: AgNbp2
Procedure, shortened: as §1

AgRvs167 = target: AgRvs167
Procedure, shortened: as §1

AgSho1 = target: AgSho1
Procedure, shortened: as §1

AgSla1-D1-D2 = target: AgSla1-D1-D2
Procedure, shortened: as §1

AgSla1-D3 = target: AgSla1-D3
Procedure, shortened: as §1

CaAbp1-D1 = target: CaAbp1-D1
Procedure, shortened: as §1

CaAbp1-D2 = target: CaAbp1-D2
Procedure, shortened: as §1

CaBbc1 = target: CaBbc1
Procedure, shortened: as §1

CaBem1-D1 = target: CaBem1-D1
Procedure, shortened: as §1

CaBzz1-D1 = target: CaBzz1-D1
Procedure, shortened: as §1

CaBzz1-D2 = target: CaBzz1-D2
Procedure, shortened: as §1

CaCyk3 = target: CaCyk3
Procedure, shortened: as §1

CaFus1 = target: CaFus1
Procedure, shortened: as §1

CaHof1 = target: CaHof1
Procedure, shortened: as §1

CaHse1 = target: CaHse1
Procedure, shortened: as §1

CaLsb1 = target: CaLsb1
Procedure, shortened: as §1

CaLsb4 = target: CaLsb4
Procedure, shortened: as §1

CaMyo5 = target: CaMyo5
Procedure, shortened: as §1

CaNbp2 = target: CaNbp2
Procedure, shortened: as §1

CaRvs167 = target: CaRvs167
Procedure, shortened: as §1

CaRvs167-3 = target: CaRvs167-3
Procedure, shortened: as §1

CaSho1 = target: CaSho1
Procedure, shortened: as §1

CaSla1-D1-D2 = target: CaSla1-D1-D2
Procedure, shortened: as §1

CaSla1-D3 = target: CaSla1-D3
Procedure, shortened: as §1

ScAbp1 = target: ScAbp1
Procedure, shortened: as §1

ScBbc1 = target: ScBbc1
Procedure, shortened: as §1

ScBem1-D1 = target: ScBem1-D1
Procedure, shortened: as §1

ScBzz1-D1 = target: ScBzz1-D1
Procedure, shortened: as §1

ScBzz1-D2 = target: ScBzz1-D2
Procedure, shortened: as §1

ScCyk3 = target: ScCyk3
Procedure, shortened: as §1

ScFus1 = target: ScFus1
Procedure, shortened: as §1

ScHof1 = target: ScHof1
Procedure, shortened: as §1

ScHse1 = target: ScHse1
Procedure, shortened: as §1

ScLsb1 = target: ScLsb1
Procedure, shortened: as §1

ScLsb2 = target: ScLsb2
Procedure, shortened: as §1

ScLsb3 = target: ScLsb3
Procedure, shortened: as §1

ScLsb4 = target: ScLsb4
Procedure, shortened: as §1

ScMyo3 = target: ScMyo3
Procedure, shortened: as §1

ScMyo5 = target: ScMyo5
Procedure, shortened: as §1

ScNbp2 = target: ScNbp2
Procedure, shortened: as §1

ScPex13 = target: ScPex13
Procedure, shortened: as §1

ScRvs167 = target: ScRvs167
Procedure, shortened: as §1

ScSho1 = target: ScSho1
Procedure, shortened: as §1

ScSla1-D1-D2 = target: ScSla1-D1-D2
Procedure, shortened: as §1

ScSla1-D3 = target: ScSla1-D3
Procedure, shortened: as §1

SpAbp1-D1 = target: SpAbp1-D1
Procedure, shortened: as §1

SpBbc1 = target: SpBbc1
Procedure, shortened: as §1

SpBzz1-D1 = target: SpBzz1-D1
Procedure, shortened: as §1

YSRKKLPVVLSKMTL
SPOT peptide array binding signal intensity (SpBzz1-D2): 1.5
SPOT peptide array binding signal intensity (SpCyk3): 4
SPOT peptide array binding signal intensity (SpHof1): 76.8
SPOT peptide array binding signal intensity (SpHof1-2): 27.2
SPOT peptide array binding signal intensity (SpHof1-3): 295
SPOT peptide array binding signal intensity (SpHse1): 77.8
SPOT peptide array binding signal intensity (SpLsb1): 48
SPOT peptide array binding signal intensity (SpLsb4): 40.5
SPOT peptide array binding signal intensity (SpMyo1): 6
SPOT peptide array binding signal intensity (SpNbp2): 49.5
SPOT peptide array binding signal intensity (SpPex13): 53
SPOT peptide array binding signal intensity (SpRvs167): 8.67
SPOT peptide array binding signal intensity (SpSla1-D1-D2): 11.5
SPOT peptide array binding signal intensity (SpSla1-D3): 41.5

FPGKKSPRLPHRNKK
SPOT peptide array binding signal intensity (AgAbp1): 2580
SPOT peptide array binding signal intensity (AgBbc1): 61.9
SPOT peptide array binding signal intensity (AgBem1-D1): 47.5
SPOT peptide array binding signal intensity (AgBzz1-D1): 50
SPOT peptide array binding signal intensity (AgBzz1-D2): 33.5
SPOT peptide array binding signal intensity (AgCyk3): ≤ 0
SPOT peptide array binding signal intensity (AgFus1): 6.5
SPOT peptide array binding signal intensity (AgHof1): 35.8
SPOT peptide array binding signal intensity (AgHse1): 82.5
SPOT peptide array binding signal intensity (AgLsb1): ≤ 0
SPOT peptide array binding signal intensity (AgLsb4): 1270
SPOT peptide array binding signal intensity (AgMyo5): ≤ 0
SPOT peptide array binding signal intensity (AgNbp2): 87.2
SPOT peptide array binding signal intensity (AgRvs167): 12
SPOT peptide array binding signal intensity (AgSho1): 33
SPOT peptide array binding signal intensity (AgSla1-D1-D2): 144
SPOT peptide array binding signal intensity (AgSla1-D3): 13.5
SPOT peptide array binding signal intensity (CaAbp1-D1): 2250
SPOT peptide array binding signal intensity (CaAbp1-D2): 2660
SPOT peptide array binding signal intensity (CaBbc1): 372
SPOT peptide array binding signal intensity (CaBem1-D1): 49.8
SPOT peptide array binding signal intensity (CaBzz1-D1): 167
SPOT peptide array binding signal intensity (CaBzz1-D2): 126
SPOT peptide array binding signal intensity (CaCyk3): 4.75
SPOT peptide array binding signal intensity (CaFus1): 232
SPOT peptide array binding signal intensity (CaHof1): ≤ 0
SPOT peptide array binding signal intensity (CaHse1): 5.12
SPOT peptide array binding signal intensity (CaLsb1): 0.25
SPOT peptide array binding signal intensity (CaLsb4): 4250
SPOT peptide array binding signal intensity (CaMyo5): ≤ 0
SPOT peptide array binding signal intensity (CaNbp2): 216
SPOT peptide array binding signal intensity (CaRvs167): 247
SPOT peptide array binding signal intensity (CaRvs167-3): 7.25
SPOT peptide array binding signal intensity (CaSho1): 152
SPOT peptide array binding signal intensity (CaSla1-D1-D2): 332
SPOT peptide array binding signal intensity (CaSla1-D3): ≤ 0
SPOT peptide array binding signal intensity (ScAbp1): 918
SPOT peptide array binding signal intensity (ScBbc1): 15.5
SPOT peptide array binding signal intensity (ScBem1-D1): 7
SPOT peptide array binding signal intensity (ScBzz1-D1): 9.5
SPOT peptide array binding signal intensity (ScBzz1-D2): 4.25
SPOT peptide array binding signal intensity (ScCyk3): 12.5
SPOT peptide array binding signal intensity (ScFus1): ≤ 0
SPOT peptide array binding signal intensity (ScHof1): ≤ 0
SPOT peptide array binding signal intensity (ScHse1): 473
SPOT peptide array binding signal intensity (ScLsb1): 47.1
SPOT peptide array binding signal intensity (ScLsb2): 0.5
SPOT peptide array binding signal intensity (ScLsb3): 3120
SPOT peptide array binding signal intensity (ScLsb4): 1170
SPOT peptide array binding signal intensity (ScMyo3): ≤ 0
SPOT peptide array binding signal intensity (ScMyo5): ≤ 0
SPOT peptide array binding signal intensity (ScNbp2): 186
SPOT peptide array binding signal intensity (ScPex13): 393
SPOT peptide array binding signal intensity (ScRvs167): 714
SPOT peptide array binding signal intensity (ScSho1): 322
SPOT peptide array binding signal intensity (ScSla1-D1-D2): 570
SPOT peptide array binding signal intensity (ScSla1-D3): 5.25
SPOT peptide array binding signal intensity (SpAbp1-D1): 756
SPOT peptide array binding signal intensity (SpBbc1): 0.875
SPOT peptide array binding signal intensity (SpBzz1-D1): 208
SPOT peptide array binding signal intensity (SpBzz1-D2): 0.125
SPOT peptide array binding signal intensity (SpCyk3): 1.53e-05
SPOT peptide array binding signal intensity (SpHof1): 15.2
SPOT peptide array binding signal intensity (SpHof1-2): 19.8
SPOT peptide array binding signal intensity (SpHof1-3): 270
SPOT peptide array binding signal intensity (SpHse1): 142
SPOT peptide array binding signal intensity (SpLsb1): 17.9
SPOT peptide array binding signal intensity (SpLsb4): 2700
SPOT peptide array binding signal intensity (SpMyo1): 4.25
SPOT peptide array binding signal intensity (SpNbp2): 176
SPOT peptide array binding signal intensity (SpPex13): 6.5
SPOT peptide array binding signal intensity (SpRvs167): 833
SPOT peptide array binding signal intensity (SpSla1-D1-D2): 5
SPOT peptide array binding signal intensity (SpSla1-D3): 13
